Results on nine compounds are retold here after PubChem BioAssay.

The structures appear in SMILES notation. Calls of active or inactive are those of the source.

For assay [1], the target named is Albumin (Bos taurus) (UniProt P02769). Kind of assay: bovine serum albumin binders on microarray, profiling panel, artefact control for SMM control protein annotation, biochemical, small-molecule microarray, Alexa647 label, 635/667 nm fluorescence (AID 1118).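 Note: score merges 667 nm emission intensity and signal-to-noise per printed compound spot.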 Conditions: BSA-A647 binding, fluorescence 635 nm, higher = more signal.
Sequence of Albumin (Bos taurus) (P02769 whole entry, looked up): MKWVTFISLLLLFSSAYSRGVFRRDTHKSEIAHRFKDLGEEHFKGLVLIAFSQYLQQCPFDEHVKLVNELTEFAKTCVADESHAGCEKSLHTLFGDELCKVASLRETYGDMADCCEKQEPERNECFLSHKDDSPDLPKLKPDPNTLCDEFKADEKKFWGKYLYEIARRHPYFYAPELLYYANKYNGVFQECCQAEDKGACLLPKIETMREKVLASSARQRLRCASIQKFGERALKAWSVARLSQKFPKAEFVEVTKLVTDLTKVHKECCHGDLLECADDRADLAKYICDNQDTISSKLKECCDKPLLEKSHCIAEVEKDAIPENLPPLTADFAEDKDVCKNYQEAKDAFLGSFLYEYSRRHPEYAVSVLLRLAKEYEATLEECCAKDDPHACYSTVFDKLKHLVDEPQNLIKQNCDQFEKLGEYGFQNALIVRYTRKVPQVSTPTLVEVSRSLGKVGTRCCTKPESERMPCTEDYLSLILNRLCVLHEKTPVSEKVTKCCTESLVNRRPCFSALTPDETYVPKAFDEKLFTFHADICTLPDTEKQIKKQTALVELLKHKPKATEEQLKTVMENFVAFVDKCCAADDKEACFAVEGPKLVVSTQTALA
Assay [2] can be described thus: small-molecule microarray binders of probe aXIP, primary screen, biochemical, NeuroSMM set, 635/667 nm fluorescence (AID 1119).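 Note: probe is the protein aXip251-270 applied at 1 µg/mL to compound-printed slides; binding of probe to printed compounds measured as 667 nm fluorescence plus signal to noise.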 The settings on record: higher = more signal, called active from +8 up or from −8 down.
Assay [3] in a line: small-molecule binders of probe aNOTCH3, primary screen, biochemical, small-molecule microarray, 635/667 nm fluorescence (AID 1120).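 Note: probe is a biotin-tagged antibody raised against NOTCH3 rather than NOTCH3 protein; score merges spot fluorescence near 667 nm with spot signal to noise.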 The settings on record: higher = more signal.
Assay [4] can be described thus: small-molecule binders of probe aNOTCH2, primary screen, biochemical, small-molecule microarray, 635/667 nm fluorescence (AID 1121).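 Note: score merges feature fluorescence read at 667 nm with its signal to noise.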 Conditions: higher = more signal.
For assay [5], the target named is Carbonic anhydrase 2 (Homo sapiens) (UniProt P00918). Kind of assay: CAII small-molecule binders, profiling panel, biochemical, small-molecule microarray, Alexa647-labelled CAII (AID 1122). Conditions: CAII-A647 binding fluorescence, higher = more signal.
A short description of assay [6]: COS7 lysate on small-molecule microarray, probe aHis, 635 nm (AID 1123).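 Note: z-score combines 667nm fluorescence intensity with signal-to-noise per printed compound spot.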 Conditions: COS7 cell lysate, fluorescence, higher = more signal.
Assay [7] in a line: compound binding in COS7 lysate, probe aLAP1, primary screen, cell lysate, small-molecule microarray (AID 1124).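 Note: lysate comes from COS7 cells expressing LAP1 and is applied at 0.3 µg/mL; score merges spot fluorescence near 667 nm with signal-to-noise over triplicate slides.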 The settings on record: probe aLAP1, fluorescence, higher = more signal.
For assay [8], the system named is Sam68 (KHDRBS1). Kind of assay: Sam68 small-molecule binders, primary screen, biochemical, small-molecule microarray, 635 nm fluorescence (AID 1125).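 Note: score merges 667 nm channel intensity with signal to noise over triplicate slides.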 Conditions: small-molecule microarray binding, higher = more signal.
Assay [9] concerns Chordin-like protein 2 (CHRDL2). Kind of assay: CHRDL2 small-molecule binders, primary screen, biochemical, small-molecule microarray, 635 nm fluorescence (AID 1126).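 Note: printed compound slides probed with Chrdl2 protein at 4 µg/mL for 1 h at 4 C; score merges 667 nm emission intensity with signal to noise over three replicate slides.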 Conditions: small-molecule microarray binding, fluorescence 635 nm; higher = more signal.
In assay [10] the target is Concanavalin-A (Canavalia ensiformis) (UniProt P02866). Kind of assay: ConA small-molecule binders, primary screen, artefact control for SMM control protein annotation, biochemical, small-molecule microarray, Alexa647 label, 635 nm (AID 1127).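 Note: z combines 667 nm emission intensity with signal-to-noise across three replicate slides.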 Conditions: ConA-A647 binding fluorescence, higher = more signal.
Sequence of Concanavalin-A (Canavalia ensiformis) (P02866 whole entry, looked up): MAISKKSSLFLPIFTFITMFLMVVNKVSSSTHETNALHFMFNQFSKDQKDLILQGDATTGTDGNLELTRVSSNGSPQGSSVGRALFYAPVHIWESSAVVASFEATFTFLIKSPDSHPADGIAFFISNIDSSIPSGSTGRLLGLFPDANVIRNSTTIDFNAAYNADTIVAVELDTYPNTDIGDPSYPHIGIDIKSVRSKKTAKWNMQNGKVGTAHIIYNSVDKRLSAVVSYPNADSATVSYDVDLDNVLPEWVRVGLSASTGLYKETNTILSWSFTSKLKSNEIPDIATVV
Assay [11] can be described thus: anti-His antibody binders, primary screen, artefact control for SMM control protein annotation, biochemical, small-molecule microarray, 635 nm fluorescence (AID 1128).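 Note: score merges feature fluorescence with signal-to-noise for each printed compound spot.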 Conditions: anti-His Alexa647 antibody binding, higher = more signal.
In assay [12] the test system is Human papillomavirus type 1a E7 protein (residues 1-88). Kind of assay: HPV1a E7 small-molecule binders, primary screen, biochemical, small-molecule microarray, residues 1-88, 635 nm (AID 1129). Conditions: small-molecule microarray binding, fluorescence 635 nm; higher = more signal.
The target in assay [13] is Focal adhesion kinase 1 (Homo sapiens) (UniProt Q05397). Kind of assay: small-molecule microarray binders of FAK, primary screen, biochemical, 635/667 nm fluorescence, BSA, DTT (AID 1130).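 Note: composite of spot emission at 667 nm and signal to noise over triplicate slides.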 The settings on record: PTK2 binding, 635 nm fluorescence, higher = more signal.
Sequence of Focal adhesion kinase 1 (Homo sapiens) (Q05397 whole entry, looked up): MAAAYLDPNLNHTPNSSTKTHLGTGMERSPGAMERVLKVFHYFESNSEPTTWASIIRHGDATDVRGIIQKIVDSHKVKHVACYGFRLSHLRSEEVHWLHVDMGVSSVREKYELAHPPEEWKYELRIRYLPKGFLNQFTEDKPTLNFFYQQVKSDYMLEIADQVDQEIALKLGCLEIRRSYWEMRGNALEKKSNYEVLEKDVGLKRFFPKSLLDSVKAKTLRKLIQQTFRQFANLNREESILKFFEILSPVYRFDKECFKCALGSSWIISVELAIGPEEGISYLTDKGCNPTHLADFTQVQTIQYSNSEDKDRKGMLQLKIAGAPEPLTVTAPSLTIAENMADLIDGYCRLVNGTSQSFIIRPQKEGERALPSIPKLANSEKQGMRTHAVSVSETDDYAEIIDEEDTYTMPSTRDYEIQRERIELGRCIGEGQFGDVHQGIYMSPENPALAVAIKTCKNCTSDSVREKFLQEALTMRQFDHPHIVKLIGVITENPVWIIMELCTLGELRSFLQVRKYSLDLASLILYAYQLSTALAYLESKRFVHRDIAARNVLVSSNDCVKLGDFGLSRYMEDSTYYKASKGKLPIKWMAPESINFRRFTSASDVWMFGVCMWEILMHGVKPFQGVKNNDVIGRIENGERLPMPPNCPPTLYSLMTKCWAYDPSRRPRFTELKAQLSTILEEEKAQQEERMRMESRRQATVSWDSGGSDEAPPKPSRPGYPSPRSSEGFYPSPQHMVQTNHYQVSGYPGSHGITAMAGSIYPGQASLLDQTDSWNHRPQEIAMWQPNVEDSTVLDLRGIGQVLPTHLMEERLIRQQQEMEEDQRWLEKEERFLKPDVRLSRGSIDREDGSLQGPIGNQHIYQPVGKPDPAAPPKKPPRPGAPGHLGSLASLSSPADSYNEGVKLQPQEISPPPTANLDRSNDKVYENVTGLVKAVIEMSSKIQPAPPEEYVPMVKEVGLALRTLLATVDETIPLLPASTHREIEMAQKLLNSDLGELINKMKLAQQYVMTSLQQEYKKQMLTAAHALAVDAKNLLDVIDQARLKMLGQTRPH
The subject of assay [14] is Fibrinogen (Alexa647-labelled). Briefly: fibrinogen binders on compound microarrays, profiling panel, artefact control for SMM control-protein annotation, biochemical, small-molecule microarray, 635/667 nm fluorescence (AID 1131).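 Note: z-score merges 667 nm fluorescence with per-spot signal-to-noise over triplicate slides.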 Conditions: fibrinogen-A647 binding fluorescence, higher = more signal.
For assay [15], the target named is Follistatin (Homo sapiens) (UniProt P19883). Kind of assay: follistatin binders on small-molecule microarrays, primary screen, biochemical, small-molecule microarray, 635/667 nm fluorescence (AID 1132). The settings on record: FST binding, 635 nm fluorescence, higher = more signal.
Sequence of Follistatin (Homo sapiens) (P19883 whole entry, looked up): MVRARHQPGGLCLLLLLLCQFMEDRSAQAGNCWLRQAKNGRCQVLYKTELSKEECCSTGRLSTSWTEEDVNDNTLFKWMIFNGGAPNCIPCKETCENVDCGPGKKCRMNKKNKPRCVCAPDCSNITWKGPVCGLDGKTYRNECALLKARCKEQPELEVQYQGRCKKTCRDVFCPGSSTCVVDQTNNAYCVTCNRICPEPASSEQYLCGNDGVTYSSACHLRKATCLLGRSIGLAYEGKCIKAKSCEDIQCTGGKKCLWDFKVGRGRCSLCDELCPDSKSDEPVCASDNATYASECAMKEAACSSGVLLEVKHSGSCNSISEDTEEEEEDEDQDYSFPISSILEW
The target of assay [16] is Fibroblast growth factor 2 (Homo sapiens) (UniProt P09038). Briefly: FGF2 binders on small-molecule microarrays, primary screen, biochemical, small-molecule microarray, 635/667 nm fluorescence (AID 1133). The settings on record: small-molecule microarray binding, FGF2, fluorescence 635/667; higher = more signal.
Sequence of Fibroblast growth factor 2 (Homo sapiens) (P09038 whole entry, looked up): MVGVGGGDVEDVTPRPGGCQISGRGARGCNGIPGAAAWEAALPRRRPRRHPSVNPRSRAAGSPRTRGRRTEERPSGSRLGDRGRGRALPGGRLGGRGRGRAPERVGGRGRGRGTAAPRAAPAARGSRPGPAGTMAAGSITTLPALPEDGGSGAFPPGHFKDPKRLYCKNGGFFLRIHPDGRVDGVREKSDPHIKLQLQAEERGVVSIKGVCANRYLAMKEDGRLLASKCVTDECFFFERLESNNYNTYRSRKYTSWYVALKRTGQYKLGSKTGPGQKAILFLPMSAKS
Assay [17] is described as follows: mitochondrial membrane potential change in A549 cells, profiling panel, cell-based, JC-1 fluorescence, basal, 24 h, 100 nL (AID 1138).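 Note: A549 lung adenocarcinoma cells under basal conditions with no added stimulus; test concentration not given here.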 Conditions: higher = more signal.
For assay [18], the system named is Lefty1. Briefly: Lefty1 binders on small-molecule microarrays, primary screen, biochemical, small-molecule microarray, 635/667 nm fluorescence (AID 1139). The settings on record: small-molecule microarray binding, fluorescence 635/667; higher = more signal.
For assay [19], the system named is wheat germ agglutinin (Triticum aestivum), Alexa647-labelled. Briefly: wheat germ agglutinin binders on compound microarrays, profiling panel, artefact control for SMM control-protein annotation, biochemical, small-molecule microarray, 635/667 nm fluorescence (AID 1140).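 Note: score merges 667 nm feature emission with signal to noise over triplicate slides.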 The settings on record: WGA-A647 binding, 635 nm fluorescence, higher = more signal.
For assay [20], the target named is Luciferin 4-monooxygenase (Photinus pyralis) (UniProt P08659). Kind of assay: firefly luciferase enzyme inhibitors, primary screen, biochemical, luminescence, purified enzyme, 2006 set (AID 1141).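 Note: cell-free assay with purified firefly luciferase at 100 ng per well in PBS; test concentration not given here.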 The settings on record: SteadyGlo luminescence, 30 min, higher = more signal, called active from +8 up or from −8 down.
Sequence of Luciferin 4-monooxygenase (Photinus pyralis) (P08659 whole entry, looked up): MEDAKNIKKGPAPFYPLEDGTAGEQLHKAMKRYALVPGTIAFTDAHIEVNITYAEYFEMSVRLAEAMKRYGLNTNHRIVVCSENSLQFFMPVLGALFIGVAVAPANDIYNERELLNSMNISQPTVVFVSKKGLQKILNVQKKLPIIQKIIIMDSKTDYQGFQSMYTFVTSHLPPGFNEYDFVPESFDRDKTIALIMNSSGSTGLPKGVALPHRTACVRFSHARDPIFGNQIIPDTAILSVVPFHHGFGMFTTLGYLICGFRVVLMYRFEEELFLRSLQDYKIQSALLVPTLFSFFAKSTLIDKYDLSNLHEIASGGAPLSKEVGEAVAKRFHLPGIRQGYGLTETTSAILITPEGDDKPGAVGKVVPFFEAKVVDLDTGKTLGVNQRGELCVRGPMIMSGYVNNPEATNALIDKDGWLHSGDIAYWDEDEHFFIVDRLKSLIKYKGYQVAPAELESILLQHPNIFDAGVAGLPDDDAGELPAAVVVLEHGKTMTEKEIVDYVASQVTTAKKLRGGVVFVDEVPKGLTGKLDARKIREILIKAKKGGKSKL

For `CCOC(=O)C[C@H]1[C@H](OC(=O)c2ccc(C(=O)c3ccccc3)cc2)[C@@H](NC(=O)C2CCCCC2)c2cc(OCCCO)ccc2N1C(=O)c1ccccc1`, the composite z-score in assay [1] is 0.473; in [3], 0.369; in assay [4], -0.132; in assay [5], 0.159; in [6], 1.54; in assay [7], 0.297. For the same compound, the composite z-score in [8] is 1.31; in assay [9], -0.047; in assay [10], 0.799; in assay [11], 0.447; in assay [12] it was 0.881; in assay [13] it was 0.211. Also, the composite z-score in [14] was 0.636; in assay [15], 0.27; in [16] it was 0.0816; in assay [18], 0.166; in assay [19] it was 0.203. Further, the composite Z-score in [2] was 0.599 (inactive). Also, the z-score in [17] is 2.14; in assay [20], -0.46 (inactive).
With `CCCCC=C[C@@H](NC(=O)c1cccs1)c1ccccc1`, the composite z-score in assay [1] was 0.84; in assay [3], 0.0435; in assay [4], -0.0116; in assay [5], 0.251; in assay [6], 1.35; in [7], 0.369. Also, the composite z-score in assay [8] was 0.839; in assay [9], -0.406; in assay [10], 0.499; in assay [11], 0.813; in assay [12] it was 0.837; in assay [13], 0.351. Also, the composite z-score in [14] is 0.983; in assay [15], -0.145; in assay [16] it was 0.067; in assay [18], -0.389; in [19], 1.13. Moreover, the composite Z-score in [2] is -0.544 (inactive). The z-score was 0.679 in assay [17] and 0.969 (inactive) in [20].
Regarding `C[C@]1(C(=O)NCc2ccccc2)c2ccccc2C(=O)N(Cc2cc(F)cc(C(F)(F)F)c2)[C@H]1c1ccc(CO)cc1`, the composite z-score was -0.35 in assay [1]; -0.177 in assay [3]; -0.0971 in [4]; 0.699 in [5]; 0.157 in assay [6]; 0.325 in [7]. In addition, the composite z-score is -0.763 in assay [8]; -0.786 in assay [9]; -0.871 in assay [10]; 0.84 in [11]; -0.184 in assay [12]; -0.349 in assay [13]. Besides, the composite z-score is -0.582 in assay [14]; -1.13 in assay [15]; -0.278 in [16]; -1.14 in assay [18]; -0.566 in assay [19]. Besides, in assay [2], the composite Z-score was -0.146 (inactive). Moreover, the z-score in assay [17] was 0.916; in assay [20] it was 0.585 (inactive).
Take `C=CCOC(=O)[C@@H]1[C@H]2C(=O)O[C@H](c3ccccc3)[C@H](c3ccccc3)N2[C@H](c2ccc(OCCOC(=O)[C@@H]3C[C@@H]4C(=O)NCC(=O)N4[C@@H]3c3cccc(OCCO)c3)cc2)[C@@]12C(=O)Nc1ccc(I)cc12`: the composite z-score in [1] was -0.991; in assay [3], -0.0835; in assay [4] it was -0.0242; in assay [5], 0.501; in assay [6], 1.59; in assay [7], 0.875. Moreover, the composite z-score in assay [8] worked out at 1.3; in [9] it was 0.926; in assay [10], 0.964; in assay [11] it was 1.26; in [12], 1.17; in [13], 0.259. The composite z-score in assay [14] was determined as 0.615; in assay [15], 1.32; in [16], 1.31; in [18] it was 0.914; in [19], 0.449. For the same compound, in assay [2], the composite Z-score was -0.0135 (inactive). The z-score was -1.21 in assay [17] and -0.408 (inactive) in [20].
Consider `O=C1O[C@@H](c2ccccc2)[C@@H](c2ccccc2)N2[C@@H](c3ccccc3OCCO)[C@]3(C(=O)Nc4ccc(C#CC5(O)CCCCCC5)cc43)[C@@H](C(=O)Nc3nc4ccccc4s3)[C@H]12`, for which the composite z-score in assay [1] was 0.663; in assay [3] it was 0.283; in [4] it was -0.0904; in assay [5], 0.453; in assay [6], 1; in [7] it was 0.246. In addition, the composite z-score in [8] was 1.02; in [9], 0.784; in [10], 0.723; in assay [11], 1.22; in assay [12], 1.21; in [13], 0.237. In addition, the composite z-score in assay [14] turned out to be 0.991; in assay [15], 1.25; in assay [16] it was 1.02; in assay [18], 0.744; in assay [19], 0.847. For the same compound, the composite Z-score in [2] is -0.0544 (inactive). The z-score in assay [17] was -1.98; in assay [20] it was -0.84 (inactive).
As to `Cc1ccc([C@H]2[C@H](C(=O)O)[C@H](Sc3ccccc3)[C@@H](C(C)C)N2S(=O)(=O)c2ccc(C)cc2)cc1`, the composite z-score in [1] was found to be 0.907; in assay [3], 0.249; in assay [4], 0.0303; in assay [5], 0.66; in assay [6], 2.25; in assay [7], 0.722. In addition, the composite z-score in [8] is 1.31; in [9], -0.299; in assay [10] it was 1.09; in assay [11], 0.229; in assay [12], 1.19; in [13] it was 0.344. Moreover, the composite z-score in [14] is 0.996; in [15], 0.744; in assay [16], -0.228; in assay [18] it was 0.127; in assay [19], 0.798. The composite Z-score in [2] was 0.497 (inactive). In addition, the values for the z-score in assay [17] and in [20] were -1.31 and 0.426 (inactive), respectively.
As to `[N-]=[N+]=NCc1ccccc1C[C@]1(C(=O)NCCN2CCOCC2)N=C(c2ccc(OCCCO)cc2)O[C@H]1c1ccccc1N=[N+]=[N-]`, the composite z-score in assay [1] worked out at 0.926; in [3], 0.356; in assay [4], 0.253; in assay [5], 0.599; in [6], 2.62; in [7], 0.645. Further, the composite z-score was 1.29 in [8]; -0.509 in assay [9]; 1.16 in assay [10]; 0.853 in assay [11]; 1.25 in assay [12]; 0.669 in [13]. The composite z-score in assay [14] was 0.989; in [15], 0.714; in assay [16], 0.0056; in assay [18], -0.209; in assay [19], 0.976. For the same compound, in [2], the composite Z-score was 0.255 (inactive). Moreover, the z-score is 1.29 in assay [17] and -7.78 (inactive) in assay [20].
With `COc1ccc(C(=O)Nc2cccc(CN3C(=O)[C@]4(O[C@H](CC(=O)N5CCC[C@H]5CO)[C@@H]([Si](C)(C)c5ccc(OC)cc5)[C@@H]4C)c4ccccc43)c2)cc1`, the composite z-score in [1] was 0.114; in [3], -0.0044; in assay [4] it was -0.112; in [5], 0.485; in assay [6], 1.79; in [7] it was 0.276. Besides, the composite z-score in assay [8] stood at 1.01; in assay [9] it was 0.76; in assay [10] it was 1.02; in [11], 1.22; in assay [12], 1.15; in [13], 0.407. Besides, the composite z-score amounted to 0.634 in assay [14]; 1.03 in assay [15]; 1.33 in assay [16]; 0.728 in assay [18]; 0.595 in [19]. Besides, the composite Z-score in assay [2] is 0.535 (inactive). In addition, the figures for the z-score in assay [17] and in assay [20] were -0.407 and -0.895 (inactive), respectively.
For `CN1CCC(CCCO)=CC1c1ccc(CN2CCCC2)cc1` (stereo not given), the composite z-score is -0.225 in assay [1]; 0.29 in [3]; 0.0088 in [4]; 0.665 in assay [5]; 1.46 in [6]; 0.714 in assay [7]. The composite z-score in [8] is 1.32; in assay [9], 1.5; in [10], 0.776; in assay [11] it was 0.358; in assay [12], 1.06; in assay [13] it was -0.0595. Besides, the composite z-score in assay [14] was -0.294; in [15], 1.42; in assay [16] it was 1.65; in assay [18] it was 1.57; in assay [19], 1.18. For the same compound, in assay [2], the composite Z-score was -0.554 (inactive). The z-score in [17] is 0.0421; in assay [20], 0.536 (inactive).
